Structures are written as SMILES. Compounds without any hit were thinned out: in the full panel of roughly 83,000, 20% have a hit.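 Step 1: grow cells in 96-well plates. Step 2: add test compound at a single concentration. Step 3: incubate 48 h. Step 4: record percent growth.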 A number with no mark means an inactive call. Calls of active or inactive are those of the source. The calls were made as follows: active = growth percent below 10; inactive = the rest.

For one assay, the system named is T-47D breast. In words: NCI-60 one-dose screen, 48 h (100 = growth as untreated, 0 = no growth, -100 = all killed). The note with it: 10 µM unless noted.
As for `O=S(=O)(NCCCNc1nccc(-c2[nH]c(-c3ccccc3)nc2-c2ccc(Cl)c(O)c2)n1)c1cccc2ccccc12`, the growth was 21.9%.
Consider `Nc1ccccc1NC(=O)c1ccc(NC(=O)C/C=C/c2cccnc2)cc1`, for which the growth is 12.2%.
Still for that read-out and setting: then `COc1cc(-c2nc(SCCC(C)C)nc(NNC(=O)c3ccncc3)c2C#N)cc(OC)c1OC`, with 43%.
As for `O=C(NNc1nc2cc(F)c(F)cc2n2cccc12)c1cnccn1`, the growth is 13.6%.

The subject of the next assay is BT-549 breast. The assay is described as above. Particulars: 10 µM unless noted.
For the compound `CN1CCN(Cc2ccc(NC(=O)c3cncc(C#Cc4cnc5ccc(OCC6(C)COC6)nn45)c3)cc2C(F)(F)F)CC1`, the growth is -62% (active).
The same measure, in the same setting: under `CC(=O)c1cc(C(=O)c2ccc(Br)cc2)n2cc(C)cc(C)c12` stands 79%; under `COC(=O)C[Se]C(=O)Cc1c(C)n(C(=O)c2ccc(Cl)cc2)c2ccc(OC)cc12`, 102%; under `N#Cc1cccc(CN2CCC3=C(C2)C(=O)N(Cc2ccc(Cl)cc2)C2=NCCCN23)c1`, 64%.
The same measure, in the same setting: then `C=CCn1c(SCC(=O)Nc2ccc(C(=O)/C=C/c3ccc(C)cc3)cc2)nnc1-c1c[nH]c2ccccc12`, with 107%.
Still for that read-out and setting: under `CCCn1cnc2c(c1=N)C(c1ccc(OC)cc1)c1sc3c(CC)cccc3c1O2` (centres undefined) stands 33.3%; under `Cc1ccc(-c2cc3nc(C(Cl)Cl)nc(C)n3n2)cc1`, 115%.
Regarding `CCOC(=O)C(=O)CC(=O)N1C(=S)NC(=O)C1CC(C)C` (centres undefined), the growth was 87.5%.
In the case of `COc1ccc(-c2nc(C(Cl)Cl)nc3cc(-c4ccccc4)nn23)cc1`, the growth was 38.4%.
`CNC(=O)c1cc(-c2ccc(NS(=O)(=O)c3ccc(C)cc3)cc2)nc2cccnc12`: the growth was 110%.

(Values after PubChem BioAssay (NCI).)
